Assay results published in PubChem BioAssay.
Calls of active or inactive are those of the source. Cut-off read from the data, not from the text of the source, unless noted: active = inhibition above about 30%; inactive = the rest.

Experiment: yeast transport mutant growth inhibition pilot in 384-well plates, post-Golgi transport modulator project (AID 636; in the data active = inhibition above about 31%)
Conditions: absorbance 615 nm, about 18 h, hits give high values

inhibition, inactive:
CCOc1ccc(N2CC(C(=O)Nc3ccccc3OC)CC2=O)cc1 (stereo not given) -3.87%
O=C(Cn1ncc2c1-c1ccccc1OC2)N1CCN(c2ccccn2)CC1 -2.05%
CC1CN(c2c3c(nc4ncnn24)CCCC3)CC(C)O1 (stereo not given) -4.87%
CCOC(=O)C(CC)n1nc(C)n2c(cc3sccc32)c1=O (stereo not given) -5.87%
CCOC(=O)CN(C(=O)c1ccccc1)c1ccccc1C 0.78%
Cc1ccc(-n2ncc3c(N4CCCC(C)C4)ncnc32)c(C)c1 (stereo not given) -5.07%
CCN1CCN(C(c2cccs2)C(C)NC(=O)c2ccccc2)CC1 (stereo not given) -0.26%
CC1=C(C(=O)Nc2ccc(F)cc2)C(c2cccc(C)c2)n2nc(CCCO)nc2N1 (stereo not given) -3.73%
Cc1ccc(-c2noc(CN3C(C)CCCC3C)n2)cc1 (stereo not given) -3.73%
CC1CCN(C(=O)CSc2nnc(Cc3cc(=O)[nH]c(=O)[nH]3)n2-c2ccc(Cl)cc2)CC1 -1.54%
Cc1ccccc1-c1nc(CN2CCC(C(=O)N3CCC(C(N)=O)CC3)CC2)c(C)o1 -5.73%
COc1ccc(C(=O)c2ccc(OC)c(N)c2)cc1N 1.3%
O=C(CC1(O)C(=O)Nc2ccccc21)c1ccc2c(c1)OCO2 (stereo not given) 0.78%
CCOC(=O)c1[nH]c(C)c(C(=O)NC)c1C -0.26%
CN(C1CCCCC1)S(=O)(=O)c1ccc(S(=O)(=O)N2CCN(CCC#N)CC2)cc1 -2.27%
CC1CCCCC1NC(=O)Cn1ncc2ccccc21 (stereo not given) -2.93%
CCOC(=O)Cn1c(CCC(=O)O)ccc1-c1ccc(F)cc1 -5.6%
CCCc1cc(C(=O)Nc2ccc(C(C)=O)cc2)no1 1.92%
CCOC(=O)CN1C(=O)C(=O)c2cccc(C)c21 -1.54%
CCOc1ccc(NC(=O)C(C)Sc2nnc(C)n2C)cc1 (stereo not given) -1.33%
COc1cccc(CNC(=O)Cn2c(=O)oc3ccccc32)c1OC -6.27%
Oc1c(C(c2ccccc2)N2CCc3ccccc3C2)sc2ncnn12 (stereo not given) -2.69%
CCSc1nnc(N2C(=O)CC(c3ccsc3)C3=C2CC(C)(C)CC3=O)s1 (stereo not given) -6.67%
Cc1ccnc2c(N3C(=O)C4C5C=CC(C5)C4(C)C3=O)cccc12 (stereo not given) -3.47%
CCN(CC)C(=O)c1ccc(CS(=O)(=O)c2ccc(OC)cc2)o1 1.54%
CCCCCn1c(=O)[nH]c2cc(C(=O)NCCCN3CCCCC3)ccc2c1=O -6.76%
CC(C)c1nccn1S(=O)(=O)c1cc(Cl)ccc1Cl -4.03%
CCOC(=O)N1CCC(NC(=O)C2CCCN(C(=O)c3cc4sccc4n3C)C2)CC1 (stereo not given) -2.4%
CCCCNC(=O)Cn1c(=O)n(C)c2ccccc21 -5.07%
Cc1c(C#N)c2ccccc2n1CC(=O)N1CCc2ccccc2C1 6.67%
O=C(COc1ccc2ccccc2c1)N1CCCC1 0.38%
CCC(=O)N1CCN(c2nc(-c3ccccc3)c3c(c2C#N)CCCC3)CC1 -8.24%
CC1(C)CC(=O)c2cnc(NC(=O)Cc3ccc(Cl)cc3)nc2C1 -9.46%
CCOCCOc1nc2c(c(=O)n(C)c(=O)n2C)n1Cc1ccc(C)cc1 0.27%
CCN(C(=O)c1cc(Cl)ccc1OC)c1ccccc1 1.04%
Cc1cccc(-n2ncc3c(N(CCO)CCO)ncnc32)c1 -5.2%
N#CCCN1CCN(S(=O)(=O)c2ccc(S(=O)(=O)NC3CCCCC3)cc2)CC1 -2.69%
Cc1c(C)c2ccc(OC3CCCCC3=O)cc2oc1=O (stereo not given) -1.92%
COc1ccc(-n2c(Cc3cccn3C)nnc2SCC(=O)Nc2ccc(Cl)cc2)cc1 -0.38%
Cc1cc(C(N)=O)c2cc(Br)ccc2n1 -1.35%

Experiment: growth suppression of yeast trafficking mutant, preliminary HTS, modulators of trafficking downstream of Golgi apparatus project, 1536-format plate, OD 615 nm (AID 637)
Conditions: yeast transport mutant growth, absorbance 615 nm, 18 h; hits give high values

inhibition, inactive:
CCOc1ccc(N2CC(C(=O)Nc3ccccc3OC)CC2=O)cc1 (stereo not given) -3%
O=C(Cn1ncc2c1-c1ccccc1OC2)N1CCN(c2ccccn2)CC1 0.67%
CC1CN(c2c3c(nc4ncnn24)CCCC3)CC(C)O1 (stereo not given) 2%
CCOC(=O)C(CC)n1nc(C)n2c(cc3sccc32)c1=O (stereo not given) 1%
CCOC(=O)CN(C(=O)c1ccccc1)c1ccccc1C -11%
Cc1ccc(-n2ncc3c(N4CCCC(C)C4)ncnc32)c(C)c1 (stereo not given) 8%
CCN1CCN(C(c2cccs2)C(C)NC(=O)c2ccccc2)CC1 (stereo not given) 4%
CC1=C(C(=O)Nc2ccc(F)cc2)C(c2cccc(C)c2)n2nc(CCCO)nc2N1 (stereo not given) -2.83%
Cc1ccc(-c2noc(CN3C(C)CCCC3C)n2)cc1 (stereo not given) 2.33%
CC1CCN(C(=O)CSc2nnc(Cc3cc(=O)[nH]c(=O)[nH]3)n2-c2ccc(Cl)cc2)CC1 -4.17%
Cc1ccccc1-c1nc(CN2CCC(C(=O)N3CCC(C(N)=O)CC3)CC2)c(C)o1 4.67%
COc1ccc(C(=O)c2ccc(OC)c(N)c2)cc1N -1.31%
O=C(CC1(O)C(=O)Nc2ccccc21)c1ccc2c(c1)OCO2 (stereo not given) -3%
CCOC(=O)c1[nH]c(C)c(C(=O)NC)c1C -1.17%
CN(C1CCCCC1)S(=O)(=O)c1ccc(S(=O)(=O)N2CCN(CCC#N)CC2)cc1 4.26%
CC1CCCCC1NC(=O)Cn1ncc2ccccc21 (stereo not given) 0.33%
CCOC(=O)Cn1c(CCC(=O)O)ccc1-c1ccc(F)cc1 3.33%
CCCc1cc(C(=O)Nc2ccc(C(C)=O)cc2)no1 -1%
CCOC(=O)CN1C(=O)C(=O)c2cccc(C)c21 -0.5%
CCOc1ccc(NC(=O)C(C)Sc2nnc(C)n2C)cc1 (stereo not given) -1.17%
COc1cccc(CNC(=O)Cn2c(=O)oc3ccccc32)c1OC -0.67%
Oc1c(C(c2ccccc2)N2CCc3ccccc3C2)sc2ncnn12 (stereo not given) -2%
CCSc1nnc(N2C(=O)CC(c3ccsc3)C3=C2CC(C)(C)CC3=O)s1 (stereo not given) 9.5%
Cc1ccnc2c(N3C(=O)C4C5C=CC(C5)C4(C)C3=O)cccc12 (stereo not given) -5.5%
CCN(CC)C(=O)c1ccc(CS(=O)(=O)c2ccc(OC)cc2)o1 -6%
CCCCCn1c(=O)[nH]c2cc(C(=O)NCCCN3CCCCC3)ccc2c1=O 5.33%
CC(C)c1nccn1S(=O)(=O)c1cc(Cl)ccc1Cl -3.83%
CCOC(=O)N1CCC(NC(=O)C2CCCN(C(=O)c3cc4sccc4n3C)C2)CC1 (stereo not given) -0.83%
CCCCNC(=O)Cn1c(=O)n(C)c2ccccc21 -2%
Cc1c(C#N)c2ccccc2n1CC(=O)N1CCc2ccccc2C1 -3.17%
O=C(COc1ccc2ccccc2c1)N1CCCC1 -6%
CCC(=O)N1CCN(c2nc(-c3ccccc3)c3c(c2C#N)CCCC3)CC1 4.59%
CC1(C)CC(=O)c2cnc(NC(=O)Cc3ccc(Cl)cc3)nc2C1 -0.98%
CCOCCOc1nc2c(c(=O)n(C)c(=O)n2C)n1Cc1ccc(C)cc1 4.33%
CCN(C(=O)c1cc(Cl)ccc1OC)c1ccccc1 -10.3%
Cc1cccc(-n2ncc3c(N(CCO)CCO)ncnc32)c1 -1.97%
N#CCCN1CCN(S(=O)(=O)c2ccc(S(=O)(=O)NC3CCCCC3)cc2)CC1 3.67%
Cc1c(C)c2ccc(OC3CCCCC3=O)cc2oc1=O (stereo not given) -2.67%
COc1ccc(-n2c(Cc3cccn3C)nnc2SCC(=O)Nc2ccc(Cl)cc2)cc1 2%
Cc1cc(C(N)=O)c2cc(Br)ccc2n1 0.49%
